Experimental data as given in PubChem BioAssay (NCATS).
Records with an inconclusive call do not appear. A number with no mark means an inactive call. Active and inactive are the calls of the source. Calls follow the shape of the dose curve; as a rule, active = well fitted cell-killing curve with a large enough effect; inconclusive = small, poorly fitted or top-dose-only effect, or effect the other way; inactive = no such curve, though single readings can be large or run the other way. Non-standard residues stand in square brackets, D forms with d. Residues, ends and D or L forms follow the SMILES beside them. *: point of attachment. Sta = CC(C)C[C@H](N)[C@@H](O)CC(=O)O; Isovaleryl = CC(C)CC(=O)*

Assay: Quantitative High-Throughput drug screen in 47 multiple myeloma cell lines against the NCATS MIPE library collection: OPM2_DSMZ cell viability assay (AID 1919872); also: nearly all actives have a fitted effect of over 30% in size
Settings: OPM2 myeloma viability, CellTiter-Glo ATP luminescence, 48 h; series mostly up to 45.8 µM; viability (% of DMSO): at the top concentration
Source text: PI: Beverly A. Mock Ph.D.
Laboratory of Cancer Biology and Genetics,
Center for Cancer Research, National Cancer Institute,
National Institute of Health, Bethesda, Maryland
Drug resistance and disease progression are common in multiple myeloma (MM) patients, underscoring the need for new therapeutic combinations. […] We hypothesized that effective combinations would reduce MYC expression and enhance p16 activity. […] These preclinical data identify potentially useful drug combinations for evaluation in drug-resistant MM and reveal potential mechanisms of combined drug sensitivity.
Described herein is the primary MIPE qHTS used to cherrypick compounds. Validated compounds were then further tested for potential synergistic activiy.
[1] Peat TJ, Gaikwad SM, Dubois W, Gyabaah-Kessie N, Zhang S, Gorjifard S, Phyo Z, Andres M, Hughitt VK, Simpson RM, Miller MA, Girvin AT, Taylor A, Williams D, D'Antonio N, Zhang Y, Rajagopalan A, Flietner E, Wilson K, Zhang X, Shinn P, Klumpp-Thomas C, McKnight C, Itkin Z, Chen L, Kazandijian D, Zhang J, Michalowski AM, Simmons JK, Keats J, Thomas CJ, Mock BA. Drug combinations identified by high-throughput screening promote cell cycle transition and upregulate Smad pathways in myeloma. Cancer Lett. 2023 Aug 1;568:216284. doi: 10.1016/j.canlet.2023.216284. Epub 2023 Jun 24. PMID: 37356470; PMCID: PMC10408729.
SEQUENCE No. (e.g., 1, 2, 3, etc.); […] (e.g., Cells, Incubation, Reagent, etc.); VALUE and DESCRIPTION.
1; Cells; 5 uL; white, solid bottom 1536-well Greiner assay plate.
2; Compounds; 23 nL; Kalypsis pin tool (Wako USA) equipped with a 1536-well pin head to transfer to the assay plates.
3; Incubation; 48 hours; 37C incubation.
4; Reagent;5uL; CellTiter Glo (Promega).
5; Detector; 425V; Luminescence; Viewlux PerkinElmer.
NOTES (numbers refer to Sequence numbers above)
1. The cell-based screening methods employed in this study were like those previously published. Briefly, the corresponding myeloma cell lines were screened in 1,536-well plates with 500 cells, 5-uL per well for inhibition of cell viability (assessed by measuring ATP levels with CellTiterGlo).
2. NCATS MIPE 4.0 library of approved and investigational drugs were added using the Kalypsis pin tool. Wells treated with DMSO only for 100% viability and media only wells for 0% viability were used as controls.
3. The assay plates were covered and incubated for 48 hours in a 37C, 5% CO2 incubator with controlled humidity.
4. After 48 hours, CellTilter-GloTM luminescent substrate mix (Promega) reagent was added to the assay plate and plates we incubated for 5 min at room temperature.
5. Signal was measured as median relative luminescence units on a ViewLux (PerkinElmer) multiplate reader.
[1] Heske CM, Davis MI, Baumgart JT, Wilson K, Gormally MV, Chen L, Zhang X, Ceribelli M, Duveau DY, Guha R, Ferrer M, Arnaldez FI, Ji J, Tran HL, Zhang Y, Mendoza A, Helman LJ, Thomas CJ. Matrix Screen Identifies Synergistic Combination of PARP Inhibitors and Nicotinamide Phosphoribosyltransferase (NAMPT) Inhibitors in Ewing Sarcoma. Clin Cancer Res. 2017 Dec 1;23(23):7301-7311. doi: 10.1158/1078-0432.CCR-17-1121. Epub 2017 Sep 12. PMID: 28899971; PMCID: PMC6636827.
Potency is read from the fitted curve at half-maximal effect.

First: CC(C)Oc1ccc2c(=O)c(-c3ccccc3)coc2c1
Second: Oc1ccc(OCc2ccccc2)cc1
The “viability (% of DMSO)” value of the first is lower: 84.3% for the first, 87.7% for the second.

Compared with `CN1C(C(=O)Nc2ccccn2)=C(O)c2sccc2S1(=O)=O`, `CN1CCC(=C2c3ccccc3CCc3sccc32)CC1` is lower in “viability (% of DMSO)” value: 106% for the first, 94.2% for the second.

Compared with `Cc1ccc(NC(=O)c2ccc(CN3CCN(C)CC3)cc2)cc1Nc1nccc(-c2cccnc2)n1`, `COc1cc(C(C)=O)ccc1OCCCN1CCC(c2noc3cc(F)ccc23)CC1` is higher in “viability (% of DMSO)” value: 78.5% for the first, 88.1% for the second.

Compared with `O=c1oc2cc(O)ccc2s1`, `Cc1cc(O)c2c(c1)C(=O)c1cc(O)cc(O)c1C2=O` is higher in “viability (% of DMSO)” value: 86.1% for the first, 91.2% for the second.

First: O=C1c2ccccc2-c2n[nH]c3cccc1c23
Second: c1ccc2[nH]c(-c3cscn3)nc2c1
The “viability (% of DMSO)” value of the first is higher: 115% for the first, 95.3% for the second.

First: COc1c2occc2cc2ccc(=O)oc12
Second: Cc1ccc(C(=O)c2cc(O)c(O)c([N+](=O)[O-])c2)cc1
The “viability (% of DMSO)” value of the first is higher: 113% for the first, 102% for the second.

Compared with `N[C@@H](Cc1cc(I)c(Oc2cc(I)c(O)c(I)c2)c(I)c1)C(=O)O`, `NS(=O)(=O)c1cc(C(=O)O)c(NCc2ccco2)cc1Cl` is lower in “viability (% of DMSO)” value: 105% for the first, 102% for the second.

First: CC(C)CC(=O)N[C@H](C(=O)N[C@H](C(=O)N[C@@H](CC(C)C)[C@@H](O)CC(=O)N[C@@H](C)C(=O)N[C@@H](CC(C)C)[C@@H](O)CC(=O)O)C(C)C)C(C)C (Isovaleryl-VV[Sta]A[Sta]-OH)
Second: COC(=O)C1=C(C)NC(C)=C(C(=O)OC(C)C)C1c1cccc2nonc12 (stereo not given)
The “viability (% of DMSO)” value of the first is lower: 114% for the first, 118% for the second.

Going from `C=C(c1ccc(C(=O)O)cc1)c1cc2c(cc1C)C(C)(C)CCC2(C)C` to `O=C(c1ccccc1)c1ccc2n1CCC2C(=O)O` (stereo not given), the “viability (% of DMSO)” value rises from 99% to 117%.

Going from `COCCCN1CCC(NC(=O)c2cc(Cl)c(N)c3c2OCC3)CC1` to `CC(=O)NC[C@H]1CN(c2ccc(N3CCOCC3)c(F)c2)C(=O)O1`, the “viability (% of DMSO)” value rises from 86.4% to 95.3%.

Going from `CCC1=C(C)CN(C(=O)NCCc2ccc(S(=O)(=O)NC(=O)NC3CCC(C)CC3)cc2)C1=O` (stereo not given) to `Cn1c(NCCN(CCO)CCCc2ccc([N+](=O)[O-])cc2)cc(=O)n(C)c1=O`, the “viability (% of DMSO)” value rises from 107% to 126%.

First: C[C@@H](N)C1CCC(C(=O)Nc2ccncc2)CC1 (stereo not given in full)
Second: CC1=C(C(=O)O)N2C(=O)[C@@H](NC(=O)[C@H](N)C3=CCC=CC3)[C@H]2SC1
The “viability (% of DMSO)” value of the first is higher: 102% for the first, 100% for the second.

First: Nc1ncn([C@H]2C[C@H](O)[C@@H](CO)O2)c(=O)n1
Second: Nc1nc(Cl)nc2c1ncn2[C@H]1C[C@H](O)[C@@H](CO)O1
The “viability (% of DMSO)” value of the first is lower: 86.6% for the first, 108% for the second.

Going from `N=C(N=C(N)N)N1CCOCC1` to `Nc1ccn([C@@H]2O[C@H](CO)[C@@H](O)C2O)c(=O)n1` (stereo not given in full), the “viability (% of DMSO)” value falls from 100% to 93.5%.

Compared with `Cc1cc2c(s1)Nc1ccccc1N=C2N1CCN(C)CC1`, `Cc1c(OCC(F)(F)F)ccnc1CS(=O)c1nc2ccccc2[nH]1` (stereo not given) is higher in “viability (% of DMSO)” value: 99.4% for the first, 120% for the second.

In the case of `CC(C)c1nc(CN(C)C(=O)N[C@H](C(=O)N[C@@H](Cc2ccccc2)C[C@H](O)[C@H](Cc2ccccc2)NC(=O)OCc2cncs2)C(C)C)cs1`, the Potency is reported as 20.9 µM (active).
With `CCCCc1ccc2nc(NC(=O)OC)[nH]c2c1` the Potency was 0.0166 µM (active).
With `NCCCCNCCCN` the Potency was 20.9 µM (active).
For `O=C(CCc1ccc(O)cc1)c1c(O)cc(O)cc1O`, the Potency was 3.32 µM (active).
For `CN(C)c1ccc(O)c2c1C[C@H]1C[C@H]3[C@H](N(C)C)C(=O)C(C(N)=O)=C(O)[C@@]3(O)C(=O)C1=C2O`, the Potency was 20.9 µM (active).
For `CNC[C@H](O)c1ccc(O)c(O)c1`, the Potency was 13.6 µM (active).
In the case of `Oc1ccc2ccccc2c1SSc1c(O)ccc2ccccc12`, the Potency is reported as 20.9 µM (active).
For `O=Nc1c(-c2c(O)[nH]c3cc(Br)ccc23)[nH]c2ccccc12`, the Potency was 20.9 µM (active).

In the case of `C[Se]CCC(N)C(=O)O` (stereo not given), the “viability (% of DMSO)” value is reported as 98.9% [at 92.2 µM].

With `O=P(O)(O)C(O)(Cn1ccnc1)P(=O)(O)O` the “viability (% of DMSO)” value was 112% [at 23.2 µM].
